# The panel holds about 83,000 compounds, 20% with a hit somewhere; the sample as a whole holds those more often.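 Each cell line was grown in a 96-well plate and treated with one concentration of compound for 48 hours. Values below 10 were considered active.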 Values without a mark were called inactive. Activity calls are given as the source filed them.
# How the values were obtained:
# Assay in all cases: NCI-60 one-dose screen, 48 h (100 = growth as untreated, 0 = no growth, -100 = all killed)
# Details in all cases: 10 µM unless noted
# NCI-H23 lung = system: NCI-H23 lung
# NCI-H226 lung = system: NCI-H226 lung
# NCI-H322M lung = system: NCI-H322M lung
# HOP-62 NSCLC = system: HOP-62 NSCLC
# NCI-H460 lung = system: NCI-H460 lung
# HOP-92 NSCLC = system: HOP-92 NSCLC
# NCI-H522 lung = system: NCI-H522 lung
# A549/ATCC NSCLC = system: A549/ATCC NSCLC
# 786-0 renal = system: 786-0 renal
# COLO 205 colon = system: COLO 205 colon
# DU-145 prostate = system: DU-145 prostate
# K-562 leukemia = system: K-562 leukemia
# MALME-3M melanoma = system: MALME-3M melanoma
# MDA-MB-231 breast = system: MDA-MB-231 breast
# SF-268 CNS = system: SF-268 CNS
# SF-295 CNS = system: SF-295 CNS
# SF-539 CNS = system: SF-539 CNS
# UACC-257 melanoma = system: UACC-257 melanoma
# RXF 393 renal = system: RXF 393 renal
Structure (SMILES),growth (NCI-H23 lung),growth (NCI-H226 lung),growth (NCI-H322M lung),growth (HOP-62 NSCLC),growth (NCI-H460 lung),growth (HOP-92 NSCLC),growth (NCI-H522 lung),growth (A549/ATCC NSCLC),growth (786-0 renal),growth (COLO 205 colon),growth (DU-145 prostate),growth (K-562 leukemia),growth (MALME-3M melanoma),growth (MDA-MB-231 breast),growth (SF-268 CNS),growth (SF-295 CNS),growth (SF-539 CNS),growth (UACC-257 melanoma),growth (RXF 393 renal)
COc1ccc(OC)c(/C=C2\COc3ccc(O)cc3C2=O)c1,104%,98.5%,92.3%,108%,101%,93.7%,38%,101%,96.4%,109%,107%,9.33% (active),81.9%,98.3%,99.2%,102%,90.5%,99.4%,
COc1ccc(/C(C)=C(\c2ccc(Cl)cc2)c2ccc(OCCN3CCCC3)cc2)cc1F,55.1%,69.3%,62.2%,-17.6% (active),-55.6% (active),65.8%,71.1%,42.2%,4.18% (active),-40.6% (active),49.6%,-1.68% (active),-38.2% (active),36.7%,54.7%,-42.9% (active),3.19% (active),2.99% (active),
Nc1c(C(=O)c2ccc(Cl)s2)sc2nc3c(cc12)CCCC3,91.5%,96.6%,103%,97.3%,98.6%,82.5%,83.1%,100%,106%,110%,110%,101%,100%,108%,104%,102%,96.8%,105%,113%
O=C(O)c1ccc(CO)o1,110%,106%,105%,113%,101%,91.5%,86.4%,93.6%,77.8%,115%,113%,109%,113%,112%,109%,102%,99.6%,85.5%,104%
O=C(CCc1nc(-c2cccc(Cl)c2)no1)Nc1ccccn1,89.2%,89.8%,108%,124%,103%,82.3%,84.5%,111%,96.3%,117%,109%,87.5%,91.7%,95.6%,104%,94%,96.6%,114%,
COc1ccc(C2CC(c3ccc4ccccc4c3)=NN2c2nc(O)c(C3=c4cc(Cl)ccc4=NC3=O)s2)cc1 (stereo not drawn),-40.9% (active),-73.2% (active),-29.7% (active),-53.8% (active),-20% (active),-57.2% (active),-82% (active),-56% (active),-80.5% (active),-79.4% (active),-20.7% (active),-27.2% (active),-54.3% (active),-38.6% (active),-33.6% (active),-61.9% (active),-52.5% (active),-50.8% (active),-67.3% (active)
CC(C)OC(=O)NNC(=O)c1ccncc1,105%,107%,92.3%,108%,106%,113%,88.9%,105%,104%,110%,111%,110%,93%,108%,104%,113%,97.2%,105%,120%
O=C(Nc1ccc(N2CCCCC2)c(Cl)c1)c1ccc(Br)o1,81.3%,82.1%,115%,109%,69.4%,105%,87.2%,82.5%,97.6%,103%,68%,68.1%,-66.9% (active),69.2%,76%,105%,118%,67.5%,108%
COc1ccc(/C=C2\COc3ccc(O)cc3C2=O)cc1OC,105%,97%,90.4%,76%,67.6%,59.1%,35.2%,91.2%,88.2%,93.9%,65.7%,8.84% (active),92.6%,87.5%,93.1%,103%,83.2%,80.2%,
CC1=CC(=O)C(C(C)C)=CC1=Nc1cc(Br)c(O)c(Br)c1,25.7%,84.1%,53.6%,12.7%,5.15% (active),35.5%,55%,28.2%,9.71% (active),144%,3.08% (active),0.315% (active),96.6%,7.91% (active),27%,17%,-33.6% (active),95.5%,5.99% (active)
C/C(=N\NC(N)=S)c1nc2ccc(Cl)cc2[nH]1,75.4%,46.3%,70%,43%,15.3%,79.5%,34%,34.4%,31.2%,45%,34.1%,39.5%,113%,63.2%,33.2%,44.8%,43%,68.8%,48.9%
Clc1ccc(-c2cn(-c3ccccc3)c(-c3ccccc3)n2)cc1,85.2%,80.9%,95.9%,76.9%,104%,68.7%,55.2%,71.3%,81.3%,107%,93.9%,18.4%,111%,98.9%,96.9%,98.8%,102%,173%,132%
CCC(O)(C(c1ccccc1)c1ccccn1)C(c1ccccc1)c1ccccn1 (stereo not drawn),110%,104%,98.6%,106%,110%,109%,102%,104%,105%,105%,103%,101%,94.4%,120%,95.3%,122%,92.1%,112%,118%
CCCCCCCCCCCCCCCCCC1=NCCN1C(=O)OCCO,76.9%,78.5%,51.1%,52.6%,7.14% (active),56.5%,11.1%,-72.4% (active),87.2%,-72.9% (active),-3.11% (active),1.39% (active),94%,-25.6% (active),31.4%,23.3%,-25.7% (active),62.9%,49.8%
CCCCNC(=O)NS(=O)(=O)c1ccc(N2N=C(c3ccc(C)cc3C)CC2c2ccc(N(C)C)cc2)cc1 (stereo not drawn),69.5%,82.9%,87.4%,88.6%,39.2%,71.5%,50%,40.6%,53.1%,75.6%,84.8%,44.4%,101%,80.1%,79.9%,,62.6%,66.1%,79.5%
O=C(/C=C/c1ccccc1)c1ccc2ccccc2c1,92.1%,98.5%,99.8%,96.5%,110%,94.6%,-3.88% (active),96.3%,90.8%,38.3%,105%,56.9%,95.9%,94.3%,94.8%,107%,99.2%,87.9%,96.5%
CNC=O,85.7%,102%,97.5%,107%,101%,92%,94.9%,88.8%,102%,97.7%,77.9%,107%,97%,98.7%,99.3%,96.8%,88.8%,91.1%,42.3%
